# According to PubChem BioAssay:
# For part of these data: Entries with a potency or affinity are not part of this list. Active and inactive are the calls of the source.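 Rule for the calls, unless noted: active = hit in primary screen, with calcium signal over 5 SD above buffer well mean in both duplicates; inactive = the rest.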
# Assays:
# [1] = system: TRPC4 beta (transient receptor potential cation channel C4), mouse; assay: TRPC4 cation channel opening, retest – cell-based, Fluo4 calcium, HEK293 TRPC4beta/mu-opioid, duplicates, 10 µM, confirmation (AID 2426;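 active = fluorescence ratio normalized to control raised more than 50% in primary screen plus both repeat runs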;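 for activation: percent rise of integrated ratio over buffer wells lacking compound which define 0%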); conditions: Fluo4 calcium fluorescence, at 10 µM; stronger effect = higher value
# [2] = system: transient receptor potential cation channel C4 beta (TRPC4), mouse; assay: TRPC4 cation channel opening, second retest – cell-based, second round, Fluo4, HEK293 TRPC4beta/mu-opioid, 1 µM, confirmation (AID 2461;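 active = primary screen active and over 50% activation in each of two duplicate runs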;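 for activation: 0% = wells without test compound as baseline of integrated fluorescence ratio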); conditions: Fluo4 calcium fluorescence, at 1 µM; stronger effect = higher value
# [3] = system: TRPC4 (transient receptor potential cation channel C4 beta), mouse; assay: potentiation of DAMGO EC20 TRPC4 response – cell-based, second round, Fluo-4, HEK293 TRPC4beta/mu-opioid, 1 µM, confirmation (AID 2554;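 active = primary screen hit whose fluorescence ratio, in both repeats, exceeds the weak agonist control mean by 3 SD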); conditions: DAMGO EC20, Fluo-4 calcium flux, at 1 µM; stronger effect = higher value
# [4] = system: TRPC4 beta (transient receptor potential cation channel C4), mouse; assay: potentiation of DAMGO EC20 TRPC4 response – cell-based, Fluo-4, HEK293 TRPC4beta/mu-opioid, confirmation (AID 2555;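 active = primary screen hit whose calcium fluorescence ratio, in both repeats, exceeds the weak agonist control mean by 3 SD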); conditions: DAMGO EC20, Fluo-4 calcium flux, at 10 µM; stronger effect = higher value
# [5] = biological target: Short transient receptor potential channel 4 (Mus musculus) (UniProt Q9QUQ5); assay: blockers of DAMGO-evoked TRPC4 calcium flux – cell-based, Fluo4, HEK293 TRPC4beta/mu-opioid, confirmation (AID 2636;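 active = calcium signal cut by more than 3 SD below the full-agonist control yet still positive, in both repeats and the earlier primary screen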); conditions: at 10 µM; stronger effect = higher value
# Short transient receptor potential channel 4 (Mus musculus), sequence (Q9QUQ5 whole entry, looked up): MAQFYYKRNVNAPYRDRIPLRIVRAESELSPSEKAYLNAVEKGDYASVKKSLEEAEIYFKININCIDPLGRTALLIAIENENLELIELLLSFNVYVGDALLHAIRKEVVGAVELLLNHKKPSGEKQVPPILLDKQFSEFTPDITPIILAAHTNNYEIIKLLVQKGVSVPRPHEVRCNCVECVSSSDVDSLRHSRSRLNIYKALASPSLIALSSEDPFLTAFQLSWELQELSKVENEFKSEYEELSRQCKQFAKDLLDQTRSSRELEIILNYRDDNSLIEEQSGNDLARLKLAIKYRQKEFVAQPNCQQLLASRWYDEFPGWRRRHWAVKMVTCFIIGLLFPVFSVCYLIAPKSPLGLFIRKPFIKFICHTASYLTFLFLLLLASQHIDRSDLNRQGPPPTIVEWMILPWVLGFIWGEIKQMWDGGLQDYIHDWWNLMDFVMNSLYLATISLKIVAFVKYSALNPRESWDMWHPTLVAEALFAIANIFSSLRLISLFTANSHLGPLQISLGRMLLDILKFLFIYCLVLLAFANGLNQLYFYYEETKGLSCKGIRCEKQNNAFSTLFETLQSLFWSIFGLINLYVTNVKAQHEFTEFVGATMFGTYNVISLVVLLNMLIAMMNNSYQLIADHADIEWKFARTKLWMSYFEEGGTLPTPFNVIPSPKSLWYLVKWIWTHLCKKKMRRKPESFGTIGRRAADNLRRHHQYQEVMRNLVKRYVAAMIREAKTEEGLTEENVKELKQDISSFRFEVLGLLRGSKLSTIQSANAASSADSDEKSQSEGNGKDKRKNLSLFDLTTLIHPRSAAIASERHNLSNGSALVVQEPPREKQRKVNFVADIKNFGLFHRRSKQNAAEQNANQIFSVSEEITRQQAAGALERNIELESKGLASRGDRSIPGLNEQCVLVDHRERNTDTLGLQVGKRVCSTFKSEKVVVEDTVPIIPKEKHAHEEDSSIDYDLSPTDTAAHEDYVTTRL
# [6] = biological target: Short transient receptor potential channel 4 (Mus musculus) (UniProt Q9QUQ5); assay: blockers of DAMGO-evoked TRPC4 calcium flux – cell-based, second round, Fluo4, HEK293 TRPC4beta/mu-opioid, 1 µM, confirmation (AID 2637;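 active = calcium signal ratio cut to more than 3 SD under the fully stimulated control mean yet still positive, in both repeats and the primary screen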); conditions: at 1 µM; stronger effect = higher value
# [7] = biological target: Short transient receptor potential channel 4 (Mus musculus) (UniProt Q9QUQ5); assay: potentiation of DAMGO-evoked TRPC4 calcium signal – cell-based, HEK293 TRPC4/mu-opioid, Fluo-4 calcium, EC20 DAMGO, dose response (AID 434941;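 active = earlier screen potentiator hit that boosts the TRPC4 ion channel at some dose, with a dose response; inactive = no potentiation, no dose response, or not a prior hit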;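 note: calcium entry triggered by an EC20 dose of DAMGO at the co-expressed mu-opioid receptor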)
# [8] = biological target: Short transient receptor potential channel 4 (Mus musculus) (UniProt Q9QUQ5); assay: block of DAMGO-driven TRPC4 calcium entry – cell-based, HEK293 TRPC4/mu-opioid, Fluo-4 calcium, dose response (AID 434942;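 active = primary screen inhibitor hit that blocks the TRPC4 channel at some tested dose, yielding a dose curve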)
# [9] = biological target: Short transient receptor potential channel 6 (Mus musculus) (UniProt Q61143); assay: TRPC6 blockade by TRPC4 inhibitor hits – cell-based, HEK293, membrane potential dye, duplicate, selectivity assay for TRPC4 inhibitor project, confirmation (AID 434948;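 active = active in primary screen and both duplicates, each dropping signal beyond three positive-control SD with fluorescence still positive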); conditions: HEK293 TRPC6, membrane potential dye fluorescence, at 10 µM, stimulated with maximal-effect acetylcholine; stronger effect = higher value
# Short transient receptor potential channel 6 (Mus musculus), sequence (Q61143 whole entry, looked up): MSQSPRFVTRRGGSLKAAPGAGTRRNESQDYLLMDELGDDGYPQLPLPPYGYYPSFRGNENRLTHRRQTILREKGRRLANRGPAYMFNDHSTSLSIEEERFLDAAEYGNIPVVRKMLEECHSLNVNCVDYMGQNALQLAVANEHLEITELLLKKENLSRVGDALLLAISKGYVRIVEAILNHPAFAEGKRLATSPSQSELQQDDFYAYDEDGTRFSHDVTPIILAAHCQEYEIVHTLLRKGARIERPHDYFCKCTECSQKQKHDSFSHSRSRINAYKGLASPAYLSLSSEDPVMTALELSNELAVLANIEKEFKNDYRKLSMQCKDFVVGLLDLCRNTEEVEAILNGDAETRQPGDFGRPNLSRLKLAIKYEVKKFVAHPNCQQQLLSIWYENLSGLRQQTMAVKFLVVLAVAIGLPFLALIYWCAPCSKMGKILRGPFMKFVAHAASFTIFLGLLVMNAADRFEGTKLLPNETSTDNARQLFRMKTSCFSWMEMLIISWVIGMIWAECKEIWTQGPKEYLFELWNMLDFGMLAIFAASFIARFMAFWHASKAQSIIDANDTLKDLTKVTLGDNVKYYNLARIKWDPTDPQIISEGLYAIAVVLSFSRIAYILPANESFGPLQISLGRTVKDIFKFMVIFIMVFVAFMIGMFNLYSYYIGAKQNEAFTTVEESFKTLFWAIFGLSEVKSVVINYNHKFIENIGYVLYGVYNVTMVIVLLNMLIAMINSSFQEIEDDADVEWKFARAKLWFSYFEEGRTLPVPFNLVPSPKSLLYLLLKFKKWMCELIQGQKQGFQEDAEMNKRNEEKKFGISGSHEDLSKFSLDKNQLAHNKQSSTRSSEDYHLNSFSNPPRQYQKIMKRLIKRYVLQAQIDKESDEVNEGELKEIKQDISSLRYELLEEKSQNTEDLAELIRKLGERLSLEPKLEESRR
# [10] = biological target: Short transient receptor potential channel 6 (Mus musculus) (UniProt Q61143); assay: TRPC6 opening by TRPC4 activator hits – cell-based, HEK293, membrane potential dye, duplicate, selectivity assay for TRPC4 activator project, confirmation (AID 434950;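 active = membrane potential signal rise above negative control mean plus 3 SD in both duplicates, also active in the earlier TRPC4 screen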;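 for activation: 0% = buffer only wells and 100% = acetylcholine maximal-effect wells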); conditions: HEK293 TRPC6, membrane potential fluorescence, at 10 µM; activation: stronger effect = higher value; outcome: activation
# [11] = biological target: Short transient receptor potential channel 6 (Mus musculus) (UniProt Q61143); assay: positive modulators of mouse TRPC6 channel – HEK293 cells, membrane potential dye, duplicate, selectivity assay for TRPC4 potentiator project, confirmation (AID 434952;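 active = compound raising the membrane signal above positive-control mean plus 3 SD in both repeats, and a primary screen hit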); conditions: HEK293 TRPC6, membrane potential dye fluorescence, at 10 µM, maximal acetylcholine added after compound; stronger effect = higher value
# [12] = biological target: Short transient receptor potential channel 4 (Mus musculus) (UniProt Q9QUQ5); assay: calcium flux activators in TRPC4/5HT1a cells, counter-screen for TRPC4 activator project, cell-based, second counter screen, HEK293 TRPC4/5HT1a, Fluo-4 (AID 434977;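 active = calcium signal rise above buffer-control mean plus 5 SD in both duplicates, and also a hit in the primary screen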;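 for activation: plate controls were assay buffer for no effect and maximal serotonin response for full effect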); conditions: Fluo-4 calcium flux, at 10 µM; stronger effect = higher value
# [13] = serotonin-gated TRPC4 signal block – cell-based, second counter screen, HEK293 TRPC4/5HT1a, Fluo-4, counter-screen for TRPC4 inhibitor project, confirmation (AID 434978;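 active = primary screen active whose calcium signal fell more than 3 SD beyond the full-serotonin control mean in both duplicate plates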;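 note: serotonin given first at submaximal then at maximal dose after compound preincubation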); conditions: Fluo-4 calcium flux, at 10 µM, serotonin added to trigger calcium flux; stronger effect = higher value
# [14] = system: TRPC4 (mouse), co-expressed with 5HT1a in HEK293; assay: enhancement of serotonin-evoked TRPC4 response – cell-based, second counter screen, HEK293 TRPC4/5HT1a, Fluo-4, counter-screen for TRPC4 potentiator project, confirmation (AID 434979;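 active = signal rise over 3 SD above mean of control wells given weak agonist, in both repeats and first screen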); conditions: Fluo-4 calcium flux, at 10 µM, serotonin added at its EC20 dose; stronger effect = higher value
# [15] = nonspecific calcium rise without TRPC4 – cell-based, HEK293 mu-opioid receptor line, counter-screen for TRPC4 activator project, confirmation (AID 449723); conditions: HEK293 mu-opioid cells, Fluo-4 calcium fluorescence, at 10 µM; stronger effect = higher value;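 note: counter screen cells carry the mu-opioid receptor alone and lack TRPC4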
# [16] = nonspecific potentiation of DAMGO calcium response – cell-based, HEK293 mu-opioid receptor line, counter-screen for TRPC4 allosteric potentiator project, confirmation (AID 449724;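 active = calcium signal rise more than 3 SD above the low-dose agonist control mean, in both duplicate plates and the primary screen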); conditions: HEK293 mu-opioid receptor cells, Fluo-4 calcium flux, at 10 µM, compound added before EC20 DAMGO stimulus; stronger effect = higher value
smiles,measurement,setting,value
COc1ccc(C(CNC(=O)COc2ccccc2OC)N(C)C)cc1OC (stereo not given),activation,[1],133% (active)
same,outcome,[2],inactive
same,outcome,[3],inactive
same,outcome,[4],inactive
same,outcome,[5],inactive
same,outcome,[6],inactive
same,outcome,[7],inactive
same,outcome,[8],inactive
same,outcome,[9],inactive
same,activation,[10],35% (active)
same,outcome,[11],inactive
same,outcome,[12],inactive
same,outcome,[13],inactive
same,outcome,[14],inactive
same,outcome,[15],inactive
same,outcome,[16],inactive
Clc1cccc(OCCN2CCNCC2)c1,activation,[1],66% (active)
same,activation,[2],54% (active)
same,outcome,[3],inactive
same,outcome,[4],inactive
same,outcome,[5],inactive
same,outcome,[6],inactive
same,outcome,[7],inactive
same,outcome,[8],inactive
same,outcome,[9],inactive
same,outcome,[10],inactive
same,outcome,[11],inactive
same,activation,[12],31.1% (active)
same,outcome,[13],inactive
same,outcome,[14],inactive
same,outcome,[15],inactive
same,outcome,[16],inactive
O=C(O)c1ccc(-c2ccc(/C=N/Nc3ccc([N+](=O)[O-])cc3)o2)cc1,activation,[1],120% (active)
same,outcome,[2],inactive
same,outcome,[3],inactive
same,potentiation,[4],11% (active)
same,outcome,[5],inactive
same,outcome,[6],inactive
same,outcome,[7],inactive
same,outcome,[8],inactive
same,outcome,[9],inactive
same,activation,[10],442% (active)
same,outcome,[11],inactive
same,activation,[12],111% (active)
same,outcome,[13],inactive
same,outcome,[14],inactive
same,activation,[15],106% (active)
same,outcome,[16],inactive
Cn1c(=O)c2c(nc(CN3CCc4ccccc4C3)n2Cc2ccccc2F)n(C)c1=O,activation,[1],221% (active)
same,outcome,[2],inactive
same,outcome,[3],inactive
same,outcome,[4],inactive
same,outcome,[5],inactive
same,outcome,[6],inactive
same,outcome,[7],inactive
same,outcome,[8],inactive
same,outcome,[9],inactive
same,outcome,[10],inactive
same,outcome,[11],inactive
same,outcome,[12],inactive
same,outcome,[13],inactive
same,outcome,[14],inactive
same,outcome,[15],inactive
same,outcome,[16],inactive
CCOC(=O)C1(CC2CCCCO2)CCN(Cc2cc(F)ccc2-n2cccn2)CC1 (stereo not given),outcome,[1],inactive
same,outcome,[2],inactive
same,outcome,[3],inactive
same,outcome,[4],inactive
same,outcome,[5],inactive
same,outcome,[6],inactive
same,outcome,[7],inactive
same,outcome,[8],inactive
same,outcome,[9],inactive
same,activation,[10],76.5% (active)
same,outcome,[11],inactive
same,outcome,[12],inactive
same,outcome,[13],inactive
same,outcome,[14],inactive
same,outcome,[15],inactive
same,outcome,[16],inactive
CCCN(CCC)CCCNC(=O)c1ccc2c(Cl)c3c(nc2c1)CCC3,activation,[1],90% (active)
same,activation,[2],89% (active)
same,outcome,[3],inactive
same,outcome,[4],inactive
same,outcome,[5],inactive
same,outcome,[6],inactive
same,outcome,[7],inactive
same,outcome,[8],inactive
same,outcome,[9],inactive
same,activation,[10],27% (active)
same,outcome,[11],inactive
same,activation,[12],105% (active)
same,outcome,[13],inactive
same,outcome,[14],inactive
same,outcome,[15],inactive
same,outcome,[16],inactive
CC1CC(C)CN(CCCNS(=O)(=O)c2cc(Br)cc3c2N(C(=O)C2CC2)CC3)C1 (stereo not given),activation,[1],139% (active)
same,activation,[2],114% (active)
same,outcome,[3],inactive
same,outcome,[4],inactive
same,outcome,[5],inactive
same,outcome,[6],inactive
same,outcome,[7],inactive
same,outcome,[8],inactive
same,outcome,[9],inactive
same,activation,[10],30% (active)
same,outcome,[11],inactive
same,activation,[12],64.6% (active)
same,outcome,[13],inactive
same,outcome,[14],inactive
same,outcome,[15],inactive
same,outcome,[16],inactive
O=C(Nc1ccncc1)c1ccc(Cl)c(S(=O)(=O)N2CCc3ccccc32)c1,activation,[1],108% (active)
same,outcome,[2],inactive
same,outcome,[3],inactive
same,outcome,[4],inactive
same,outcome,[5],inactive
same,outcome,[6],inactive
same,outcome,[7],inactive
same,outcome,[8],inactive
same,outcome,[9],inactive
same,outcome,[10],inactive
same,outcome,[11],inactive
same,activation,[12],17.7% (active)
same,outcome,[13],inactive
same,outcome,[14],inactive
same,outcome,[15],inactive
same,outcome,[16],inactive
CN(C)c1ccc(/C=C/C(=O)c2c(O)c3ccccc3oc2=O)cc1,activation,[1],221% (active)
same,outcome,[2],inactive
same,outcome,[3],inactive
same,outcome,[4],inactive
same,outcome,[5],inactive
same,outcome,[6],inactive
same,outcome,[7],inactive
same,outcome,[8],inactive
same,outcome,[9],inactive
same,activation,[10],934% (active)
same,outcome,[11],inactive
same,activation,[12],113% (active)
same,outcome,[13],inactive
same,outcome,[14],inactive
same,activation,[15],121% (active)
same,outcome,[16],inactive
Cc1ccccc1N1CC(O)(c2ccccc2)[N+]2=C1SCC2 (stereo not given),activation,[1],73% (active)
same,outcome,[2],inactive
same,outcome,[3],inactive
same,outcome,[4],inactive
same,outcome,[5],inactive
same,outcome,[6],inactive
same,outcome,[7],inactive
same,outcome,[8],inactive
same,outcome,[9],inactive
same,activation,[10],39% (active)
same,outcome,[11],inactive
same,outcome,[12],inactive
same,outcome,[13],inactive
same,outcome,[14],inactive
same,outcome,[15],inactive
same,outcome,[16],inactive
CCc1cccc(C)c1NC(=S)NCC(c1cccnc1)N(C)C (stereo not given),activation,[1],80% (active)
same,activation,[2],82% (active)
same,outcome,[3],inactive
same,outcome,[4],inactive
same,outcome,[5],inactive
same,outcome,[6],inactive
same,outcome,[7],inactive
same,outcome,[8],inactive
same,outcome,[9],inactive
same,outcome,[10],inactive
same,outcome,[11],inactive
same,outcome,[12],inactive
same,outcome,[13],inactive
same,outcome,[14],inactive
same,outcome,[15],inactive
same,outcome,[16],inactive
CCCN(CCC)CCCNC(=O)c1cc2c(-c3ccc(OC)c(OC)c3)nn(C)c2s1,activation,[1],97% (active)
same,activation,[2],78% (active)
same,outcome,[3],inactive
same,outcome,[4],inactive
same,outcome,[5],inactive
same,outcome,[6],inactive
same,outcome,[7],inactive
same,outcome,[8],inactive
same,outcome,[9],inactive
same,outcome,[10],inactive
same,outcome,[11],inactive
same,activation,[12],38.6% (active)
same,outcome,[13],inactive
same,outcome,[14],inactive
same,outcome,[15],inactive
same,outcome,[16],inactive
CN(CCc1ccccn1)C(=S)Nc1cccc(S(=O)(=O)N(C)C)c1,activation,[1],111% (active)
same,outcome,[2],inactive
same,outcome,[3],inactive
same,outcome,[4],inactive
same,outcome,[5],inactive
same,outcome,[6],inactive
same,outcome,[7],inactive
same,outcome,[8],inactive
same,outcome,[9],inactive
same,outcome,[10],inactive
same,outcome,[11],inactive
same,activation,[12],53.6% (active)
same,outcome,[13],inactive
same,outcome,[14],inactive
same,outcome,[15],inactive
same,outcome,[16],inactive
CCOC(=O)C1(Cc2cccc(F)c2)CCN(Cc2cnn(CC)c2C)CC1,activation,[1],100% (active)
same,activation,[2],94% (active)
same,outcome,[3],inactive
same,outcome,[4],inactive
same,outcome,[5],inactive
same,outcome,[6],inactive
same,outcome,[7],inactive
same,outcome,[8],inactive
same,outcome,[9],inactive
same,activation,[10],64% (active)
same,outcome,[11],inactive
same,outcome,[12],inactive
same,outcome,[13],inactive
same,outcome,[14],inactive
same,outcome,[15],inactive
same,outcome,[16],inactive
CCCCCc1c(O)nc(SCCN(C)C)[nH]c1=O,activation,[1],63% (active)
same,outcome,[2],inactive
same,outcome,[3],inactive
same,outcome,[4],inactive
same,outcome,[5],inactive
same,outcome,[6],inactive
same,outcome,[7],inactive
same,outcome,[8],inactive
same,outcome,[9],inactive
same,outcome,[10],inactive
same,outcome,[11],inactive
same,activation,[12],15.6% (active)
same,outcome,[13],inactive
same,outcome,[14],inactive
same,outcome,[15],inactive
same,outcome,[16],inactive
